PubChem BioAssay
Active and inactive are the calls of the source.

How the values were obtained:
[1] = compound effects on lung adenocarcinoma cell viability – A549, calcein-AM fluorescence, 48 h, basal, profiling panel (AID 1162); conditions: higher = more signal
[2] = compound effects on differentiated 3T3-L1 adipocyte viability – cell-based, 3T3-L1 adipocytes, calcein-AM fluorescence, 48 h, basal, profiling panel (AID 1163); conditions: 3T3-L1 adipocytes viability, higher = more signal
[3] = compound effects on hepatocellular carcinoma cell viability – HepG2, calcein-AM fluorescence, 48 h, basal, profiling panel (AID 1164); conditions: higher = more signal
[4] = compound effects on multiple myeloma cell viability – MM1S, calcein-AM fluorescence, 48 h, basal, profiling panel (AID 1165); conditions: higher = more signal
[5] = calcein-AM signal in unstimulated myeloma cells – cell-based, calcein-AM fluorescence, 48 h, PK04 Diversity Set, profiling panel (AID 1166); conditions: RPMI8226 myeloma viability, higher = more signal;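 note: cells grown under basal conditions without added stimulus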
[6] = JC-1 mitochondrial signal, unstimulated HepG2 cells – cell-based, JC-1 fluorescence, 24 h, 100 nL compound, profiling panel (AID 1167); conditions: HepG2 mitochondrial potential, higher = more signal
[7] = JC-1 mitochondrial signal, unstimulated adipocytes – cell-based, JC-1 fluorescence, 3T3-L1 adipocytes, 24 h, 100 nL compound, profiling panel (AID 1168); conditions: JC-1 mitochondrial fluorescence, higher = more signal, called active from +8 up or from −8 down
[8] = JC-1 mitochondrial signal, unstimulated myeloma cells – cell-based, JC-1 fluorescence, RPMI8226, 24 h, 100 nL compound, profiling panel (AID 1169); conditions: JC-1 mitochondrial potential fluorescence, higher = more signal
[9] = JC-1 mitochondrial signal, unstimulated MM1S myeloma – cell-based, JC-1 fluorescence, 24 h, 100 nL compound, profiling panel (AID 1170); conditions: MM1S mitochondrial potential, higher = more signal
[10] = resazurin metabolic signal in A549 cells – cell-based, resazurin fluorescence, 24 h, PK04 Diversity Set, profiling panel (AID 1171); conditions: A549 viability, higher = more signal, called active from +8 up or from −8 down
Note: test concentration not given here.

| SMILES | z-score [1] | z-score [2] | z-score [3] | z-score [4] | z-score [5] | z-score [6] | z-score [7] | z-score [8] | z-score [9] | z-score [10] |
| --- | --- | --- | --- | --- | --- | --- | --- | --- | --- | --- |
| CC(C)c1ccc(NN2C(C(O)c3ccc(B(O)O)cc3)C=CC3C(=O)N(c4ccccc4)C(=O)C32)cc1 (stereo not given) | -1.34 | -0.386 | -1.28 | -0.571 | -0.587 | -1.75 | -1.56 (inactive) | -0.894 | 0.00559 | -0.212 (inactive) |
| COCCOC(=O)N1C(=O)[C@@]2(c3ccccc31)[C@H](c1ccccc1OCCO)N1[C@H](c3ccccc3)[C@H](c3ccccc3)OC(=O)[C@H]1[C@@H]2C(=O)N1CCN(c2ncccn2)CC1 | -0.588 | -0.678 | -0.478 | -1.7 | -0.949 | 0.323 | 0.665 (inactive) | -0.929 | -1.36 | -1.05 (inactive) |
| COCCOC(=O)N1C(=O)[C@@]2(c3cc(C#CCC(C(=O)OC)C(=O)OC)ccc31)[C@H](c1ccccc1OCCO)N1[C@H](c3ccccc3)[C@H](c3ccccc3)OC(=O)[C@H]1[C@@H]2C(=O)N1CCN(c2ncccn2)CC1 | -0.0169 | 1.16 | 0.469 | -1.59 | -2.45 | 0.8 | 2.27 (inactive) | -0.78 | -0.522 | 0.934 (inactive) |
| CN1C(=O)C2C=CC(C(O)c3ccco3)N(Nc3ccccc3)C2C1=O (stereo not given) | -0.835 | -1.12 | -0.315 | -1.34 | -0.137 | -1.67 | -0.783 (inactive) | 0.819 | -0.101 | -0.579 (inactive) |
| CC(C)N1C(=O)C[C@@](C(=O)NCC(F)(F)F)(c2ccc([N+](=O)[O-])cc2)[C@H]1c1ccc(CO)cc1 | 1.41 | 1.13 | -0.0704 | -0.464 | -1.66 | 0.868 | -0.502 (inactive) | -0.564 | -1.51 | 0.201 (inactive) |
| O[C@@H](Cc1ccccc1)[C@H]1C2C=CCCC=C2CN1Cc1cccc(Cl)c1 (stereo not given in full) | 0.675 | -0.0495 | 1.31 | -3.23 | -2.25 | -0.241 | -0.173 (inactive) | -0.771 | -2.86 | -0.462 (inactive) |
| CN(C)CCCCCCNC(=O)[C@H]1C[C@H]2C(=O)N3CCC[C@H]3C(=O)N2[C@H]1c1ccc(O)cc1 | -0.79 | 0.627 | -0.952 | -0.567 | -0.554 | 0.661 | 0.597 (inactive) | 0.262 | 0.538 | -0.636 (inactive) |
| Cc1ccc(S[C@]2(C(=O)NC3CC3)CC(=O)N(Cc3ccccc3)[C@@H]2c2ccc(CO)cc2I)cc1 | 2.11 | 0.388 | 0.935 | -1.99 | -2.06 | 1.55 | 0.679 (inactive) | -0.525 | -1.26 | 0.618 (inactive) |
| COCCOC(=O)N1C(=O)[C@@]2(c3cc(C#CC4(O)CCCCCC4)ccc31)[C@H](c1ccc(OCCO)cc1)N1[C@H](c3ccccc3)[C@H](c3ccccc3)OC(=O)[C@H]1[C@@H]2C(=O)N1CCN(c2ncccn2)CC1 | -0.147 | -0.507 | -0.0949 | -0.373 | 0.182 | -0.643 | 0.295 (inactive) | -0.266 | -1.19 | -0.473 (inactive) |
| CCOC(=O)C[C@H]1[C@H](OC(=O)c2ccc(C(=O)c3ccccc3)cc2)[C@@H](NC(=O)c2ccc3ccccc3n2)c2cc(OCCCO)ccc2N1C(=O)c1ccccc1 | -0.851 | 0.824 | 0.376 | -0.67 | -0.705 | 1.11 | -0.966 (inactive) | 0.484 | -0.318 | 0.154 (inactive) |
| CCOC(=O)C[C@H]1[C@H](OC(=O)c2ccc(-c3ccccc3)cc2)[C@@H](NC(=O)Cc2ccc(OC)cc2)c2cc(OCCCO)ccc2N1C(=O)c1ccccc1 | -0.137 | 0.533 | -0.42 | 0.57 | -0.432 | 1.37 | -1.03 (inactive) | 0.0293 | -0.102 | -0.657 (inactive) |
| C=C(COC)/C(=C/C[C@@H](OC(C)=O)c1ccc(OCCO)cc1)c1cnc2ccccc2c1 | 2.32 | 1.86 | 0.109 | -0.83 | -0.175 | 2.42 | -0.502 (inactive) | -0.612 | -0.701 | 0.0521 (inactive) |
| C=CC[C@@]12N=C(c3ccc(OCCCO)cc3)O[C@@H]1c1ccccc1N(C)C2=O | -0.588 | 0.596 | -1.33 | -1.79 | -2.61 | 0.0239 | 1.51 (inactive) | -1.12 | -0.767 | -0.0732 (inactive) |
| CCCC#C[Si](O[C@H](CC)c1cn(Cc2cccc(Cl)c2)nn1)(C(C)C)C(C)C | 1.19 | -1.07 | 1.58 | -1.07 | -0.223 | -0.742 | -0.228 (inactive) | -0.112 | -0.916 | 0.158 (inactive) |
| O=C1c2ccccc2[C@](Cc2ccccc2I)(C(=O)NCCN2CCOCC2)[C@H](c2ccc(CO)cc2)N1C1CCCCC1 | 0.668 | 0.195 | 1.52 | -0.196 | -1.22 | 1.36 | -1.01 (inactive) | -0.385 | -0.96 | -0.112 (inactive) |
| COC(=O)[C@H](Cc1ccccc1)N[C@@H](/C=C/C1CC1)[C@H](O)Cc1ccccc1 | 0.168 | -0.0648 | -0.438 | -0.608 | -0.507 | -0.908 | -0.124 (inactive) | -1.17 | -0.594 | 0.778 (inactive) |
| O=C1C2C=CC(C(O)c3cc(C(F)(F)F)cc(C(F)(F)F)c3)N(n3cnnc3)C2C(=O)N1Cc1ccccc1 (stereo not given) | -0.416 | 0.649 | -0.167 | 0.0347 | -1.41 | -0.605 | -1.62 (inactive) | 0.11 | 0.914 | -0.226 (inactive) |
| COc1ccc(C(O)C2C=CC3C(=O)N(Cc4ccccc4)C(=O)C3N2n2cnnc2)cc1OCc1ccccc1 (stereo not given) | 0.187 | 0.534 | -0.345 | 0.195 | -1.79 | -0.323 | -1.06 (inactive) | 0.593 | -0.882 | 0.18 (inactive) |
| O=C(CS)NCCCCCCNC(=O)[C@@H]1C[C@@H]2C(=O)NCC(=O)N2[C@@H]1c1cccc(OCCO)c1 | 0.861 | -0.356 | 0.381 | 0.38 | 0.754 | 0.502 | 0.475 (inactive) | 0.116 | -0.502 | -0.489 (inactive) |
| CCOC(=O)C[C@H]1[C@H](OC(=O)c2ccc(C(=O)c3ccccc3)cc2)[C@@H](NC(=O)c2ccccc2)c2cc(OCCCO)ccc2N1C(=O)Cc1ccc(OC)cc1 | 1.21 | -0.0981 | 0.316 | -0.797 | 0.0179 | 1.95 | 0.591 (inactive) | -0.696 | -0.231 | 0.261 (inactive) |
| NC(=O)[C@@H]1[C@H]2C(=O)O[C@H](c3ccccc3)[C@H](c3ccccc3)N2[C@H](c2ccc(O)cc2)[C@@]12C(=O)Nc1ccccc12 | -0.343 | 0.956 | -0.19 | -0.647 | -0.07 | -0.376 | -0.0789 (inactive) | -0.902 | -0.079 | -0.0543 (inactive) |
| O=C(NCCN1CCOCC1)[C@@H]1c2ccccc2C(=O)N(C2CCCCC2)[C@H]1c1ccc(CO)cc1 | 1.37 | 1.19 | 2.16 | -0.165 | -1.03 | 3.08 | -0.0789 (inactive) | 0.0842 | 0.146 | 1.17 (inactive) |
| CN1C(=O)C2C=CC(C(O)C#Cc3ccccc3)N(N3CCCCC3)C2C1=O (stereo not given) | -0.388 | -0.382 | -0.149 | 0.241 | 0.609 | -0.242 | 0.567 (inactive) | 0.382 | -0.547 | -0.913 (inactive) |
| C=CCN1C(=O)[C@]2(O[C@H](CCn3cc([C@H](O)c4ccccc4)nn3)[C@@H]([Si](C)(C)c3ccc(OC)cc3)[C@@H]2C)c2cc(N3CCC3=O)ccc21 | -0.668 | 0.87 | -1.39 | -2.05 | -2.95 | 2.75 | 0.85 (inactive) | -0.949 | 0.507 | -1.71 (inactive) |
| COCCOC(=O)N1C(=O)[C@@]2(c3cc(C#CCC(C(=O)OC)C(=O)OC)ccc31)[C@H](C(=O)N1CCN(c3ncccn3)CC1)[C@H]1C(=O)O[C@H](c3ccccc3)[C@H](c3ccccc3)N1[C@@H]2c1ccccc1OCCO | 0.0182 | 0.462 | -0.481 | -0.748 | 0.297 | 1.37 | 1.39 (inactive) | -0.182 | -1.2 | -0.174 (inactive) |
| O=C(NCCN1CCOCC1)C1N=C(c2ccc(OCCCO)cc2)N(c2ccccc2)O1 (stereo not given) | 0.264 | -0.126 | 0.291 | 0.66 | -0.425 | 0.0176 | 0.653 (inactive) | -1.28 | 1.27 | 0.712 (inactive) |
| COC(=O)C(CC#Cc1ccc2c(c1)[C@]1(C(=O)N2)[C@H](C(=O)Nc2nc3ccccc3s2)[C@H]2C(=O)O[C@H](c3ccccc3)[C@H](c3ccccc3)N2[C@@H]1c1ccccc1OCCO)C(=O)OC | -0.231 | 0.728 | 0.0091 | -0.426 | -2.6 | -2.7 | -0.502 (inactive) | -1.17 | -1.63 | -0.367 (inactive) |
| COCCOC(=O)N1C(=O)[C@@]2(c3cc(C#CCCO)ccc31)[C@H](C(N)=O)[C@H]1C(=O)O[C@H](c3ccccc3)[C@H](c3ccccc3)N1[C@@H]2c1ccc(O)cc1 | -0.272 | 0.24 | -0.05 | 0.0119 | -1.2 | -0.537 | -0.142 (inactive) | -0.105 | 0.0477 | -0.3 (inactive) |
